Test results published in PubChem BioAssay (EPA / NIEHS).
“And” between values parts separate entries of the source, which are not always exact repeats. Identical values can stand only once. Inconclusive results are not listed. The source holds several records for some structures; these can differ, active in one and inactive in another. The source made the active and inactive calls. The calls were made as follows, unless noted: active = hit-call score of the fitted dose curve at least 0.9, where 1 is the maximum; inconclusive = response in the unintended direction; inactive = score below 0.9.

Columns and labels:
[1] = ATG_Ets_CIS: Attagene CIS-FACTORIAL HepG2 Assay for human Erythroblast Transformation Specific (ETS) (AID 2282941; active = hit-call score of the fitted dose curve at least 0.9, where 1 is the maximum; inactive = score below 0.9); details: HepG2 ETS cis-reporter transcription, actives raise or lower the signal
In short: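 RT-PCR/capillary electrophoresis fluorescence read-out of reporter mRNA; HepG2 transient multi-reporter transfection; 24 h compound exposure; gain or loss of signal fitted bidirectionally relative to DMSO.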

[2] = biological target: Hepatocyte nuclear factor 3-beta (Homo sapiens) (UniProt Q9Y261); test: ATG_FoxA2_CIS: Attagene CIS-FACTORIAL HepG2 Assay for human Forkhead box A2 (FOXA2) (AID 2282942; active = hit-call score of the fitted dose curve at least 0.9, where 1 is the maximum; inactive = score below 0.9); details: HepG2 cis-reporter transcription factor activity, 24 h; actives raise or lower the signal
In short: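 Endogenous transcription factor activity was read in HepG2 cells carrying transiently transfected cis-promoter reporter units. After 24 h dosing, reporter mRNA was quantified by RT-PCR and capillary electrophoresis, and values fitted bidirectionally versus DMSO.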

[3] = ATG_ISRE_CIS: Attagene CIS-FACTORIAL HepG2 Assay for human Interferon Regulatory Factor 1 (IRF1) binding to an Interferon-Stimulated Response Element (ISRE) (AID 2282948; active = hit-call score of the fitted dose curve at least 0.9, where 1 is the maximum; inactive = score below 0.9); details: HepG2 ISRE cis-reporter (Attagene), mRNA transcription readout; actives raise or lower the signal
In short: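 Read-out: fluorescent RT-PCR products resolved by capillary electrophoresis, reporting endogenous transcription factor activity via ISRE-driven reporter mRNA in transfected HepG2 cells dosed for 24 h; gain or loss fitted relative to DMSO.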

[4] = biological target: Hepatocyte nuclear factor 6 (Homo sapiens) (UniProt Q9UBC0); test: ATG_HNF6_CIS: Attagene CIS-FACTORIAL HepG2 Assay for human Hepatocyte Nuclear Factor 6 (HNF6) (AID 2282952; active = hit-call score of the fitted dose curve at least 0.9, where 1 is the maximum; inactive = score below 0.9); details: HepG2 Attagene cis-factorial HNF6 reporter transcription; actives raise or lower the signal
In short: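 Using cis-element reporters in HepG2 liver cells, the assay tracks endogenous factor-driven transcription 24 h post-dosing. Signal comes from 6-FAM-labelled, HpaI-digested RT-PCR fragments, with gain or loss scored against DMSO.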

[5] = biological target: Heat shock factor protein 1 (Homo sapiens) (UniProt Q00613); test: ATG_HSE_CIS: Attagene CIS-FACTORIAL HepG2 Assay for human Heat Shock Transcription Factor 1 (HSE) (AID 2282953; active = hit-call score of the fitted dose curve at least 0.9, where 1 is the maximum; inactive = score below 0.9); details: HepG2 HSE cis-reporter, Attagene RNA transcription; actives raise or lower the signal
In short: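 Endogenous transcription factor activity captured via cis-promoter reporter units transfected into HepG2; treatment lasted 24 h. Fluorescence intensity of reporter fragments analysed with bidirectional curve fitting, DMSO baseline.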

[6] = biological target: Transcription factor Sp1 (Homo sapiens) (UniProt P08047); test: ATG_Sp1_CIS: Attagene CIS-FACTORIAL HepG2 Assay for human Specificity Protein 1 (Sp1) (AID 2282961; active = hit-call score of the fitted dose curve at least 0.9, where 1 is the maximum; inactive = score below 0.9); details: HepG2 Sp1 cis-reporter transcription, actives raise or lower the signal
In short: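 Endogenous Sp1 activity was gauged in human liver HepG2 cells bearing transfected reporter units under a cis-regulating promoter. After 24 h dosing, reporter mRNA was quantified by RT-PCR with capillary electrophoresis, and activity fitted bidirectionally versus DMSO.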

[7] = ATG_SREBP_CIS: Attagene CIS-FACTORIAL HepG2 Assay for human Sterol Regulatory Element Binding (SREBP) (AID 2282962; active = hit-call score of the fitted dose curve at least 0.9, where 1 is the maximum; inactive = score below 0.9); details: HepG2 Attagene cis-factorial SREBP reporter, mRNA; actives raise or lower the signal
In short: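 Readout: fluorescent reporter-transcript peaks resolved by capillary electrophoresis after RT-PCR. Cells were human HepG2 carrying transfected cis-promoter reporter constructs, dosed for 24 h. Gain or loss of signal was fitted against DMSO controls.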

[8] = biological target: Nuclear respiratory factor 1 (Homo sapiens) (UniProt Q16656); test: ATG_NRF1_CIS: Attagene CIS-FACTORIAL HepG2 Assay for human Nuclear Respiratory Factor 1 (NRF1) Orphan Gene (AID 2282987; active = hit-call score of the fitted dose curve at least 0.9, where 1 is the maximum; inactive = score below 0.9); details: HepG2 NRF1 cis-element reporter, Attagene multiplex; actives raise or lower the signal
In short: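 Fluorescence intensity of labelled reporter cDNA fragments, resolved by capillary electrophoresis, served as readout for NRF1 cis-element activity. Transiently transfected HepG2 cells were dosed for 24 hours; activity in either direction was fitted against DMSO negative control.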

[9] = biological target: Cellular tumor antigen p53 (Homo sapiens) (UniProt P04637); test: ATG_p53_CIS: Attagene CIS-FACTORIAL HepG2 Assay for human p53 Transcription Factor (AID 2282994; active = hit-call score of the fitted dose curve at least 0.9, where 1 is the maximum; inactive = score below 0.9); details: HepG2 p53 cis-element reporter, Attagene mRNA; actives raise or lower the signal
In short: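 Read-out: reporter mRNA by RT-PCR plus capillary electrophoresis with fluorescence detection. Human HepG2 liver cells carried transfected multi-reporter cis-element constructs, dosed 24 h. Gain or loss of signal fitted bidirectionally against DMSO control.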

[10] = TOX21_p53_BLA_p2_viability: Viability Assessment in the Tox21 HCT-116 p53 Agonism Beta-lactamase Assay, Phase 2 (AID 2283591);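 also: compound exposure lasted 16 h at 37 °C; actives lower the ATP signal meaning cytotoxicity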
In short: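 HCT116 p53-bla cells, 4000/well, dosed after 5 h plating (217-fold dilution of DMSO stocks) and incubated 16 h at 37C. Viability taken as cellular ATP by CellTiter-Glo luminescence after 30 min RT; signal loss marks cytotoxicity.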

[11] = biological target: Cellular tumor antigen p53 (Homo sapiens) (UniProt P04637); test: TOX21_p53_BLA_p3_ratio: Tox21 HCT-116 p53 Agonism Beta-lactamase Assay, Ratio, Phase 3 (AID 2283596)
In short: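 Cells were seeded at 4000/well, rested 5 h at 37C, then dosed with DMSO compound solutions (217-fold dilution) for 16 h. CCF4-AM substrate was loaded for 2 h at room temperature, and the 460/530 nm emission ratio was fitted for gain of signal versus DMSO.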

[12] = biological target: Cellular tumor antigen p53 (Homo sapiens) (UniProt P04637); test: TOX21_p53_BLA_p5_ratio: Tox21 HCT-116 p53 Agonism Beta-lactamase Assay, Ratio, Phase 5 (AID 2283599)
In short: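 HCT-116 p53-bla cells (4000/well) plated 5 h, dosed with compound (217-fold DMSO dilution) for 16 h at 37 C; CCF4-AM substrate 2 h at room temperature. Activity is the 460/530 nm emission ratio (405 nm excitation), fitted in gain-of-signal direction versus DMSO.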

[13] = biological target: Cellular tumor antigen p53 (Homo sapiens) (UniProt P04637); test: TOX21_p53_BLA_p4_ratio: Tox21 HCT-116 p53 Agonism Beta-lactamase Assay, Ratio, Phase 4 (AID 2283601)
In short: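 HCT-116 p53 beta-lactamase reporter cells (4000/well) preincubated 5 h, then compound (217-fold dilution of DMSO stock) for 16 h at 37C. CCF4-AM substrate added 2 h at room temperature; 460/530 nm emission ratio fitted upward versus DMSO.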

[14] = biological target: Cellular tumor antigen p53 (Homo sapiens) (UniProt P04637); test: TOX21_p53_BLA_p2_ratio: Tox21 HCT-116 p53 Agonism Beta-lactamase Assay, Ratio, Phase 2 (AID 2283592)
In short: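 Plated HCT116 p53-bla cells (4000/well) received compound after 5 h, then 16 h at 37C/5% CO2. CCF4-AM added, 2 h RT. Ratio of 460 to 530 nm emission taken as the p53 reporter signal.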

[15] = TOX21_p53_BLA_p3_viability: Viability Assessment in the Tox21 HCT-116 p53 Agonism Beta-lactamase Assay, Phase 3 (AID 2283593);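 also: cells exposed to compound for 16 h before reading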
In short: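 HCT116 cells, 4000/well, dosed 5 h after plating by pin transfer (217-fold dilution from DMSO stock) and incubated 16 h at 37C, 5% CO2. Viability read as ATP luminescence with CellTiter-Glo after 30 min at room temperature.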

[16] = TOX21_p53_BLA_p4_viability: Viability Assessment in the Tox21 HCT-116 p53 Agonism Beta-lactamase Assay, Phase 4 (AID 2283597);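 also: hits lower the luminescence signal meaning cytotoxicity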
In short: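 Readout: ATP luminescence (CellTiter-Glo), measured 30 min after reagent addition at RT. The reagent followed a 2 h CCF4-AM incubation, and the cells had been exposed to compound for 16 h at 37C.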

[17] = TOX21_p53_BLA_p5_viability: Viability Assessment in the Tox21 HCT-116 p53 Agonism Beta-lactamase Assay, Phase 5 (AID 2283600)
In short: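 Workflow: seed 4000 cells per well, wait 5 h, add compounds (DMSO, 217-fold dilution), incubate 16 h, load CCF4-AM 2 h, add CellTiter-Glo, read luminescence after 30 min.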

Measured: AC50

Sequence of Cellular tumor antigen p53 (Homo sapiens) (P04637 whole entry, looked up): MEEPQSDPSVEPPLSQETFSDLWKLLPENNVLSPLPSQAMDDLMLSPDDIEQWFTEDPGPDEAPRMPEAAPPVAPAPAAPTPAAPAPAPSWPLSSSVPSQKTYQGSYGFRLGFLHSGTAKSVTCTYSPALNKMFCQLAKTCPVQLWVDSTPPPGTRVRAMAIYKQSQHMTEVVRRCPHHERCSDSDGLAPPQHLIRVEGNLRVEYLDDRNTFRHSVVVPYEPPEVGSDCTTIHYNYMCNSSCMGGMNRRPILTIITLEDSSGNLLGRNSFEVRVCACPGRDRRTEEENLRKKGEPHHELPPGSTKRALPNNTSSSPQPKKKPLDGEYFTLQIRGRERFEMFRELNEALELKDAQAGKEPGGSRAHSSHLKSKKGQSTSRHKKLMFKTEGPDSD
Sequence of Transcription factor Sp1 (Homo sapiens) (P08047 whole entry, looked up): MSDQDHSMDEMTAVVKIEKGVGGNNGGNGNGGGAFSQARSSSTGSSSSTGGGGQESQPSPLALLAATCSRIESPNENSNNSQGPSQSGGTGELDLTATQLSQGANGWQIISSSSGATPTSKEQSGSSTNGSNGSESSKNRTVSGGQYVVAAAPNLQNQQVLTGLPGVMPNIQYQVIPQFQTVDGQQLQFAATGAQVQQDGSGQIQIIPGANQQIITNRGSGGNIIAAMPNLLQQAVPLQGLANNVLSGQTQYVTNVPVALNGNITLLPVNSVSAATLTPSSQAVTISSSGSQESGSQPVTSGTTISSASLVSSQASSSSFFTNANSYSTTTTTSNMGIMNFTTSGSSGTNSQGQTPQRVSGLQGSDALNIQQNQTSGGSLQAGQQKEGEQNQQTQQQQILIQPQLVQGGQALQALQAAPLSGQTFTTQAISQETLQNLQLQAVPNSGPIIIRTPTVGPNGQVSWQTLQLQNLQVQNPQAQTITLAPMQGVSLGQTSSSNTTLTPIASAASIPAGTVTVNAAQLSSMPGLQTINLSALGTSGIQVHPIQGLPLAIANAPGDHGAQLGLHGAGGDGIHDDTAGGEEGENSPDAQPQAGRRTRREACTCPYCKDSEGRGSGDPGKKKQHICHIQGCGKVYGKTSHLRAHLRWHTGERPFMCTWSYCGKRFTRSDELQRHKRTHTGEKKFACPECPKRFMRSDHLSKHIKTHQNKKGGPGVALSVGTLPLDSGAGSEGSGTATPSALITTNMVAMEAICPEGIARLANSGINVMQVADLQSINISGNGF
Sequence of Hepatocyte nuclear factor 3-beta (Homo sapiens) (Q9Y261 whole entry, looked up): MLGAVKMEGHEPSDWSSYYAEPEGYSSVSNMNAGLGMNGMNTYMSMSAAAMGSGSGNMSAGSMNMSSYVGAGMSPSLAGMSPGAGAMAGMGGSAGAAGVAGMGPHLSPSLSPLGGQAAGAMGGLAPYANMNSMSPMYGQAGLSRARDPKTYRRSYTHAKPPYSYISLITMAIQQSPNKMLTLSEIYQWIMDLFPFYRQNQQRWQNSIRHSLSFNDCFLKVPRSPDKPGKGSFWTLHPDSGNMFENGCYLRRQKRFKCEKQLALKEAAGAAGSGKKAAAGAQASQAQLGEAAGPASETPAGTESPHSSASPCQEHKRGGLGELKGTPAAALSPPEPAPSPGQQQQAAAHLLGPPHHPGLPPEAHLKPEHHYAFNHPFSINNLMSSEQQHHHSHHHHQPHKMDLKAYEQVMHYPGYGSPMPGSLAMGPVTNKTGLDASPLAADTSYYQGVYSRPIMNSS
Sequence of Heat shock factor protein 1 (Homo sapiens) (Q00613 whole entry, looked up, the tested form may be a part): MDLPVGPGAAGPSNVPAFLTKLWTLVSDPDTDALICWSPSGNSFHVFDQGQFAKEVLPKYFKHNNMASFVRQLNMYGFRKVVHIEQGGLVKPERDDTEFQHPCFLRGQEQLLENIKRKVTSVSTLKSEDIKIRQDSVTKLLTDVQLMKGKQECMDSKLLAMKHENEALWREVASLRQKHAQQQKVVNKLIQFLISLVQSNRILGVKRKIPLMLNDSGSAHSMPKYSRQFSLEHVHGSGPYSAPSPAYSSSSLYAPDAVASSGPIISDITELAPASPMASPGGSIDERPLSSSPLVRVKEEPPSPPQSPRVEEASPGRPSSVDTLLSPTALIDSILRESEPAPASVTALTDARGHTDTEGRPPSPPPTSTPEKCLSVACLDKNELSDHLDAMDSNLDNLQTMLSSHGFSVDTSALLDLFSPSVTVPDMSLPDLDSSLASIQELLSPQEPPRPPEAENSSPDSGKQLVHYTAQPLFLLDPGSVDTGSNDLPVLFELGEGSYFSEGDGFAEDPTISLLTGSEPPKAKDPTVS
Sequence of Nuclear respiratory factor 1 (Homo sapiens) (Q16656 whole entry, looked up, the tested form may be a part): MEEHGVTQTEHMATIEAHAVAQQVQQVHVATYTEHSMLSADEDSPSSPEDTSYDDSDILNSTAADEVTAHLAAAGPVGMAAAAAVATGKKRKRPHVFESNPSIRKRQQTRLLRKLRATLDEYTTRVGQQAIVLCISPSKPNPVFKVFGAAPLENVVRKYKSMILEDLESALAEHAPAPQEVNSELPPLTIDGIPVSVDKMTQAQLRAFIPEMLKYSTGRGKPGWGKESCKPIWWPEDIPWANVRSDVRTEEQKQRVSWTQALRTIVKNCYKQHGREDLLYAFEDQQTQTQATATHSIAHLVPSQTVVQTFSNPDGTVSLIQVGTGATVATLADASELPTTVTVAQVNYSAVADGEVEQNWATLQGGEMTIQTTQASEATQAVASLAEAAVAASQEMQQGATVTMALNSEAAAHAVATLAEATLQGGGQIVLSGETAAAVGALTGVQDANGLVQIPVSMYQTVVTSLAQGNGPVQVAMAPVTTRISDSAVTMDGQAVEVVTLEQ
Sequence of Hepatocyte nuclear factor 6 (Homo sapiens) (Q9UBC0 whole entry, looked up, the tested form may be a part): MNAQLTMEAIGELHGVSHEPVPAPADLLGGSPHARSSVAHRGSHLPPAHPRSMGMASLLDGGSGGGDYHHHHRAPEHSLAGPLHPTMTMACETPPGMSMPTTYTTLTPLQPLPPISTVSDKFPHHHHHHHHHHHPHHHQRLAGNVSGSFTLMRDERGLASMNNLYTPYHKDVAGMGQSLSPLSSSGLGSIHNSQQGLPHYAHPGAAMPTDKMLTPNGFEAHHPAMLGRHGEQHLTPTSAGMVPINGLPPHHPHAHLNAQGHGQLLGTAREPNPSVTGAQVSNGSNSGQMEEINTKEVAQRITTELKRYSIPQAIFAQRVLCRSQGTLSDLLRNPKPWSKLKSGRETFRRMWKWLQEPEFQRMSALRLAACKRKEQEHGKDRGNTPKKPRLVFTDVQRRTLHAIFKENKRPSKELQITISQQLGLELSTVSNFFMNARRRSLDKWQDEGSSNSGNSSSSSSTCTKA

CCCCCCCCCCCCCC
not listed: [14] | [15] | [16] | [17]
inactive: all other assays above

CCCCCCCCCCCCN(CCO)CCO
active: [10] 69.7 µM | [14] 46.9 µM | [15] 64.3 µM | [11] 49.2 µM | [16] 53.4 µM | [12] 75.6 µM | [17] 59.3 µM | [13] 69.1 µM

CCCCCCCCCCCCCCCCCCOCC(COP(=O)([O-])OCC[N+](C)(C)C)OC (stereo unspecified)
active: [10] 36.3 µM | [14] 43.6 µM

CCOc1nc2cccc(C(=O)OC(C)OC(=O)OC3CCCCC3)c2n1Cc1ccc(-c2ccccc2-c2nn[nH]n2)cc1 (stereo unspecified)
active: [10] 8.23 µM | [14] 14 µM | [15] 13 µM | [11] 34 µM | [16] 13.4 µM | [12] 15.7 µM | [17] 7.02 µM | [13] 24.4 µM

CCN(Cc1cccc(S(=O)(=O)O)c1)c1ccccc1
inactive: [10] | [11] | [16] | [12] | [17]

CC(=O)Oc1ccccc1C(=O)Nc1ncc([N+](=O)[O-])s1
active: [10] 10.7 µM | [14] 2.61 µM and 14.1 µM | [15] 4.46 µM and 6.54 µM | [11] 1.19 µM and 15.5 µM | [16] 12.7 µM | [12] 3.18 µM and 22.4 µM | [17] 10.7 µM | [13] 5.33 µM
inactive: [10] | [16] | [17] | [13]

Cc1oc(C)c(C(=O)Nc2ccccc2)c1C
inactive: [10] | [14] | [15] | [11] | [16] | [12] | [17] | [13]
